Here are results for eight compounds from ChEMBL document CHEMBL3988442, “University of Dundee, Small-Polar-MMV Screening Library” (2021).

For some of these results: Potency and affinity values are given separately.

What all share (design): scale not given: direction of the effect not stated beside the values
Assay [1] concerns the target Protein translocase subunit SecA (Escherichia coli (strain K12)) (UniProt P10408). Nature of the assay: Assay to Identify E. coli SecA ATPase Inhibitors. The assay is classed as functional. To be noted: 30 µM.
For assay [2], the target named is T1, Ubiquitin-activating enzyme e1, putative (Leishmania donovani (strain BPK282A1)) (UniProt E9BSI1).
T1 sequence (whole entry): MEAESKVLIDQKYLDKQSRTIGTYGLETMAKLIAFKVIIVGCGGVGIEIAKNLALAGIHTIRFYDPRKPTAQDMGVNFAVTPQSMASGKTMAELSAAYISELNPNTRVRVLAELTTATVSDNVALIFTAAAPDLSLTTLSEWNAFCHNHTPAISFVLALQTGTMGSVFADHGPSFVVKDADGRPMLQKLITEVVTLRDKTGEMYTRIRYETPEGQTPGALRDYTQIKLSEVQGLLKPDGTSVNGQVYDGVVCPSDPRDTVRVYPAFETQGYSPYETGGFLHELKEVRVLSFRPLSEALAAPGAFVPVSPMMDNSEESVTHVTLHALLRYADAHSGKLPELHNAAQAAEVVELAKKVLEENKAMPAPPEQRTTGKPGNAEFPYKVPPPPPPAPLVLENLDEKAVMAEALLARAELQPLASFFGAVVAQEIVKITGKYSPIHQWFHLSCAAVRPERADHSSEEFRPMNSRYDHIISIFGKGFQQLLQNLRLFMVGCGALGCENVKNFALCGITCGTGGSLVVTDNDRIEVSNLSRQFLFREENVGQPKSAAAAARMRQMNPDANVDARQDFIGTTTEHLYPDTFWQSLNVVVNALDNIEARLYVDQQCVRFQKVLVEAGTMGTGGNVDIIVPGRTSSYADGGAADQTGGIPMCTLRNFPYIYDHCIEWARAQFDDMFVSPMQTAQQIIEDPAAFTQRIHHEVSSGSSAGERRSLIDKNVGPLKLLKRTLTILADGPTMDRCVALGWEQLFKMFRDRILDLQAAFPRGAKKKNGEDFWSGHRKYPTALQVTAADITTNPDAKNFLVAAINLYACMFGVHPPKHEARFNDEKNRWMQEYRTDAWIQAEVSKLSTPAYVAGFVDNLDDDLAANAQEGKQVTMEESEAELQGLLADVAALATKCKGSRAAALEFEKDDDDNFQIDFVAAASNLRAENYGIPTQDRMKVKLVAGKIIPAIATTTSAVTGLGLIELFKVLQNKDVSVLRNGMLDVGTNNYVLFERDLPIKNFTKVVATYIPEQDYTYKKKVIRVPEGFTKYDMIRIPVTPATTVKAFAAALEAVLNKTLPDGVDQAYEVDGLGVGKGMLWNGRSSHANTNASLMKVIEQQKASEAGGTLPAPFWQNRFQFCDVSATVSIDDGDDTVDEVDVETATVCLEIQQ
Nature of the assay: Leishmania donovani Ubiquitin Activating Enzyme (LdE1). The assay is classed as functional. To be noted: 30 µM.

For assay [3], the target named is AMP-activated protein kinase, AMPK (Homo sapiens) (UniProt P54646+O43741+P54619+Q9UGJ0+Q9Y478+Q13131+Q9UGI9). Nature of the assay: AMP-dependent Kinase enzyme assay. An in vitro enzyme assay that detects ADP turnover that is directly proportional to AMPK activity. This uses naive AMPK that is activated during the assay with MK-8722. It is filed as functional. The note with it: 30 µM.

Assay [4] deals with Sialic acid-binding Ig-like lectin 9 (Homo sapiens) (UniProt Q9Y336). In words: Hs-Siglec9 ALPHAscreen SOP 20170721. The note with it: 10 µM. On the technique in general: Bead proximity is the source of the signal in Alpha formats.
Sialic acid-binding Ig-like lectin 9 (Homo sapiens), sequence (Q9Y336 whole entry): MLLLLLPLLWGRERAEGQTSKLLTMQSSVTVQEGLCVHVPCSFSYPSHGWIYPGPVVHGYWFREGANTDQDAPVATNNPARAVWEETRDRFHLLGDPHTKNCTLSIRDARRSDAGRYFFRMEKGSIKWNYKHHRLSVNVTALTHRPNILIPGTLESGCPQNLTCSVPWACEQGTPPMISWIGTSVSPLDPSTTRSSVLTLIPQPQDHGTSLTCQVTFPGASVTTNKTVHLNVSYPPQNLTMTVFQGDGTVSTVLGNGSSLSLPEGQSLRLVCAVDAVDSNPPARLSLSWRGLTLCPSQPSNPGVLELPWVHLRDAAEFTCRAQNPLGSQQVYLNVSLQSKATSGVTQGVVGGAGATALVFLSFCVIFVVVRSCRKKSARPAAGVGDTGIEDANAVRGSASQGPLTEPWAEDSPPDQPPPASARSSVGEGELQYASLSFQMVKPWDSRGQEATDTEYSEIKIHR
A further assay deals with Trypanosoma cruzi. Nature of the assay: Trypanosoma cruzi phosphomannomutase and mannose-1-phosphate guanylyltransferase assay. The assay is classed as functional. The note with it: 10 µM.
In assay [5] the target is T2, Arginase-2, mitochondrial (Homo sapiens) (UniProt P78540).
T2 sequence (whole entry): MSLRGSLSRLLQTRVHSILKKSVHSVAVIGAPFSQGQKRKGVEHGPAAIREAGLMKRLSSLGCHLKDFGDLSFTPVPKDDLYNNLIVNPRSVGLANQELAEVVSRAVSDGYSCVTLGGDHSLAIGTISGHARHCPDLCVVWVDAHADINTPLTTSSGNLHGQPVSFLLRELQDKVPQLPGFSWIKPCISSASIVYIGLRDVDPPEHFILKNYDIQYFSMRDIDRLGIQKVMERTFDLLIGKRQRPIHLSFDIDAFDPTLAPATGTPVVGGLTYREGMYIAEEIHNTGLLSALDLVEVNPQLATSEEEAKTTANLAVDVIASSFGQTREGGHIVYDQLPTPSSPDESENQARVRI
In words: in vitro enzyme assay to detect the production of urea directly proportional to the activity of Arginase II. Also: in the data most compounds retested in dose-response had high values. The assay is classed as functional. To be noted: 33.3 µM.

Assay [6] has as its target T3, Proteasome subunit beta (Trypanosoma cruzi) (UniProt O96673).
T3 sequence (whole entry): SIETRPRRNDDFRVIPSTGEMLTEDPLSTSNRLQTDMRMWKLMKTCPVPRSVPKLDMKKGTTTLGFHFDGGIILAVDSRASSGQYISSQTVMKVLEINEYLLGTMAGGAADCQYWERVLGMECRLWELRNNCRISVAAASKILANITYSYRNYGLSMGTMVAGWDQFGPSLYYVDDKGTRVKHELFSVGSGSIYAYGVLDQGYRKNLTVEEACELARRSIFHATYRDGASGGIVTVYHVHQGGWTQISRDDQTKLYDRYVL
In words: Trypanosoma cruzi proteasome chymotrypsin-like activity (TcProtChymo) assay. Also: in the data most compounds retested in dose-response had high values. To be noted: 9.37 µM. The assay is classed as functional.

The species named for the next assay is Homo sapiens. In words: To identify inhibition of the IFN signalling (Jak-Stat) pathway via expression of an eGFP reporter gene under the control of an IFN-stimulated response element (ISRE) containing MxA promoter. The assay is classed as functional. To be noted: 30 µM. In general terms: Reporter assays use an easily measured gene product as a stand-in for the process of interest.

Assay [7] concerns the target T4, Tyrosyl-tRNA synthetase, putative (Trypanosoma cruzi (strain CL Brener)) (UniProt Q4DSP6).
T4 sequence (whole entry): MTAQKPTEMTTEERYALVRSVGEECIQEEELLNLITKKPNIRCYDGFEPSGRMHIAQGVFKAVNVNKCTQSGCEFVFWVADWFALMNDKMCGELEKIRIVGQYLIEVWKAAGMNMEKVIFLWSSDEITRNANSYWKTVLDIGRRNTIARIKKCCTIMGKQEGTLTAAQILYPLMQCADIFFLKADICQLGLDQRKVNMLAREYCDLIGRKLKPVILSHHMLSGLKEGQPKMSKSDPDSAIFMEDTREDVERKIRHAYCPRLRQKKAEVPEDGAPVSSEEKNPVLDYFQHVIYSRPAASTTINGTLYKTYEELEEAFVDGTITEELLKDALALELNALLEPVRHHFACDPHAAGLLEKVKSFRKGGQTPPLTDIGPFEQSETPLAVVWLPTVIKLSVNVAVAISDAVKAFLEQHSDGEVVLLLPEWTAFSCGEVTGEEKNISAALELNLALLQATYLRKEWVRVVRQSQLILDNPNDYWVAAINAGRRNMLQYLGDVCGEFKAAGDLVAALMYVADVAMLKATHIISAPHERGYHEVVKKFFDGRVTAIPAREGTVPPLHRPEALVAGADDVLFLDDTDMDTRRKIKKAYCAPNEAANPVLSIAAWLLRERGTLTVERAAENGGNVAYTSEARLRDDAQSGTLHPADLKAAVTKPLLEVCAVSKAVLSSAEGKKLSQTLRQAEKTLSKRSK
Nature of the assay: Trypanosoma cruzi tyrosyl tRNA synthetase (TcYRS) _High Tyrosine SOP. Also: in the data most compounds retested in dose-response had high values. The assay is classed as functional. To be noted: 30 µM.

For assay [8], the target named is T4, Tyrosyl-tRNA synthetase, putative (Trypanosoma cruzi (strain CL Brener)). Nature of the assay: Trypanosoma cruzi tyrosyl tRNA synthetase (TcYRS) SOP. The assay is classed as functional. To be noted: 30 µM.
Assay [9] concerns the target Chromo domain-containing protein 1 (Saccharomyces cerevisiae (strain ATCC 204508 / S288c) (Baker's yeast)) (UniProt P32657). In words: ScCHD-1 Enzyme Inhibition Assay. Also: in the data most compounds retested in dose-response had high values. To be noted: 30 µM. The assay is classed as functional.

Chromo domain-containing protein 1 (Saccharomyces cerevisiae (strain ATCC 204508 / S288c) (Baker's yeast)), sequence (P32657 whole entry, the tested form may be a part): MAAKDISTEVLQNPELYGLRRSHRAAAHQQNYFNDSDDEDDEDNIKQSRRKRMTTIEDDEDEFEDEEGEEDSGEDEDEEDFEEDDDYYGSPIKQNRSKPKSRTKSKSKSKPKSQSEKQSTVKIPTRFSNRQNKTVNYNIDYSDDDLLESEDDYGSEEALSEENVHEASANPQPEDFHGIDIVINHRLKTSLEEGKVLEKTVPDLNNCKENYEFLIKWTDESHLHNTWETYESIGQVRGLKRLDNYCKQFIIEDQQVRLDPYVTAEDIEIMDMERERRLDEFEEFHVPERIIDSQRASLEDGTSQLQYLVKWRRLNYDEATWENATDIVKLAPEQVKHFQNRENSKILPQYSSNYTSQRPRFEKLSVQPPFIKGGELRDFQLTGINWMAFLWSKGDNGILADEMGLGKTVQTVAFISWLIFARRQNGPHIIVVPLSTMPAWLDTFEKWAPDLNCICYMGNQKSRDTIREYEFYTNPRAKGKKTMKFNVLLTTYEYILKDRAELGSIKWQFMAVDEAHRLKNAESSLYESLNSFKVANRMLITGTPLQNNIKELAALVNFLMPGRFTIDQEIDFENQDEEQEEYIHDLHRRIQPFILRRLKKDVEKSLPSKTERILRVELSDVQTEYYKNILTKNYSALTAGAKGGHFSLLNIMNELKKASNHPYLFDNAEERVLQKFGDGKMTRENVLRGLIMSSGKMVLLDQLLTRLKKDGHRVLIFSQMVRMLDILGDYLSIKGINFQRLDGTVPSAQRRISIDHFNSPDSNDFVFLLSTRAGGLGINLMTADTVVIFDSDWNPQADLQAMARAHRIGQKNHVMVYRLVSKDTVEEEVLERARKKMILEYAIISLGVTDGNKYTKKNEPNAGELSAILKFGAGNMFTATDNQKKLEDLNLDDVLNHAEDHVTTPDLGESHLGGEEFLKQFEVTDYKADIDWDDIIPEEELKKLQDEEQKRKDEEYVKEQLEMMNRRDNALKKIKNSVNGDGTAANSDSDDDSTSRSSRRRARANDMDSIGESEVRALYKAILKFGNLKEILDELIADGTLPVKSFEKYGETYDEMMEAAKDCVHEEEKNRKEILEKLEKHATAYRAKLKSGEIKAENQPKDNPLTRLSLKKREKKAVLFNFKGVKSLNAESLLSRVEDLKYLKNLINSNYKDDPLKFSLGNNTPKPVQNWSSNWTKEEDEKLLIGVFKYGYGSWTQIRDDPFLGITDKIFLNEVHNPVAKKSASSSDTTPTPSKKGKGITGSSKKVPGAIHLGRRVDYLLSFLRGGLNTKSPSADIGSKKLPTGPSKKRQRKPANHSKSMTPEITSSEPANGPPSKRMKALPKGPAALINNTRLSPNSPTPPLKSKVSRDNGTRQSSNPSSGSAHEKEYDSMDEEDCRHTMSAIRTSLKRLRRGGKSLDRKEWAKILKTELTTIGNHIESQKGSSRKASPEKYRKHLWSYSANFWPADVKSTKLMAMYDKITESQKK
Protein translocase subunit SecA (Escherichia coli (strain K12)), sequence (P10408 whole entry): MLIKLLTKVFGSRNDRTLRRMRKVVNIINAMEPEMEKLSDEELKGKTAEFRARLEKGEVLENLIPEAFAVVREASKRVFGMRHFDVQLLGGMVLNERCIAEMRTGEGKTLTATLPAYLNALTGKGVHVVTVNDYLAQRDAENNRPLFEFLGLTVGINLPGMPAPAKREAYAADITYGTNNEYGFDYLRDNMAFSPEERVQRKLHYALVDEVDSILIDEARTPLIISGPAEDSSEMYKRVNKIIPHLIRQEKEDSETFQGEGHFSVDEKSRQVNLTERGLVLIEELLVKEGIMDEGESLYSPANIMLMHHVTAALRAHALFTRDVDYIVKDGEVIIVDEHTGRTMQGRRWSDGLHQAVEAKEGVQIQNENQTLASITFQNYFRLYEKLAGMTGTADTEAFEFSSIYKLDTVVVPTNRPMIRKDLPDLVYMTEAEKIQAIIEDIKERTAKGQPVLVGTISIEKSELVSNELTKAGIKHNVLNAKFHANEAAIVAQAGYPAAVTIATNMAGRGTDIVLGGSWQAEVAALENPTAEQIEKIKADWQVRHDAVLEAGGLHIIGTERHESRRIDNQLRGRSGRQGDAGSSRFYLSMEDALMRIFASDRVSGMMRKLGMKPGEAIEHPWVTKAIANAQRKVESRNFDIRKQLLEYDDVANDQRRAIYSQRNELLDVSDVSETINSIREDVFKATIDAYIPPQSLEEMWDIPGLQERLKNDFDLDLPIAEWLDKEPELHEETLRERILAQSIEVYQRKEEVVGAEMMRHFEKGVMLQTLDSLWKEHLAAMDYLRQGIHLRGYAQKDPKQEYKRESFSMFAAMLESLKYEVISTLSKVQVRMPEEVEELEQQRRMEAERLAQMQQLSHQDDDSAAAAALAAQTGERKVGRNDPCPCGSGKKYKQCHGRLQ

For the compound `CN1C(=O)CC(C(=O)O)C12CCN(Cc1ccc(F)cc1Cl)CC2` (stereo not drawn), the Percent Effect in assay [1] was -3.75%; in assay [2], 2.67%; in assay [3], -7.2%; in [4], 5.97%; in the assay with Trypanosoma cruzi, 3.41%; in assay [5], -0.521%. The Percent Effect in assay [6] was 16%; in the assay filed under Homo sapiens, 15.5%; in assay [7] it was 8.2%; in assay [8], 13.6%; in [9], -3.62%.
With `CCN1CCCC(CNC(=O)C2(c3cccc(Cl)c3)CC2)C1` (stereo not drawn), the Percent Effect in assay [1] was -4.26%; in assay [2], 6.33%; in assay [3], 0.975%; in [4] it was 3.63%; with Trypanosoma cruzi it was -5.85%; in assay [5] it was -2.8%. Moreover, the Percent Effect in assay [6] was 14.6%; in the assay filed under Homo sapiens, 8.9%; in assay [7] it was 7.29%; in [8] it was 15.2%; in [9] it was -13.8%.
Take `Cc1cc(C)c(CNC(=O)NCC2CCCN2C)c(=O)[nH]1` (stereo not drawn): the Percent Effect in assay [1] was -7.62%; in assay [2], 2.63%; in assay [3], -1.76%; in assay [4] it was 2.1%; with Trypanosoma cruzi, -4.89%; in assay [5] it was -2.68%. The Percent Effect in [6] was 4.84%; in the assay filed under Homo sapiens it was 25.4%; in assay [7], -4.41%; in assay [8], -2.44%; in assay [9], -2.8%.
Turning to `Cc1nc(C)c(CC(=O)Nc2nnc(C)s2)c(=O)[nH]1`, the Percent Effect in assay [1] was -0.0632%; in [2], -13.2%; in assay [3], -1.32%; in assay [4], 2.92%; in the assay with Trypanosoma cruzi, 2.82%; in assay [5], 1.15%. Also, the Percent Effect in assay [6] is 7.85%; in the assay filed under Homo sapiens it was 0.477%; in assay [7], 4.41%; in [8] it was 21.9%; in assay [9], -10.9%.
Regarding `C1CC(c2noc(C3CC3)n2)CN(Cc2noc(C3CC3)n2)C1` (stereo not drawn), the Percent Effect was -3.36% in assay [1]; 0% in [2]; -13.1% in assay [3]; 11.5% in assay [4]; -3.11% in the assay on Trypanosoma cruzi; -1.6% in [5]. For the same compound, the Percent Effect in assay [6] is 1.62%; in the assay filed under Homo sapiens it was -3.78%; in assay [7] it was 0.493%; in assay [8] it was 1.24%; in [9], 1.88%.
Turning to `Cc1cc(C)n(C2CN(CC(O)c3ccc4c(c3)OCO4)C2)n1` (stereo not drawn), the Percent Effect in [1] was -2.6%; in assay [2], -13%; in assay [3] it was 0.139%; in assay [4], 7.69%; in the assay with Trypanosoma cruzi it was 3.37%; in assay [5], -2.85%. Further, the Percent Effect in assay [6] is 4.56%; in the assay listed under Homo sapiens, 26.7%; in [7], 15.5%; in assay [8], 12.2%; in [9], -2.01%.
Consider `O=C(CCc1ccc(O)cc1)N1CCC(Cc2ccc(CO)cc2)C1` (stereo not drawn), for which the Percent Effect is -2.29% in assay [1]; 6.94% in [2]; 21.8% in assay [3]; -5.94% in assay [4]; -2.82% in the assay with Trypanosoma cruzi; 1.32% in assay [5]. Moreover, the Percent Effect is 8.6% in assay [6]; -10.8% in the assay listed under Homo sapiens; 5.26% in [7]; 12.8% in [8]; -1.12% in assay [9].
For the compound `O=C1CCCN1CC1CN(C(=O)CC2CCCC2)Cc2nccn2C1` (stereo not drawn), the Percent Effect was -4.26% in [1]; 7.79% in [2]; 4.17% in [3]; 6.88% in assay [4]; -1.08% in the assay on Trypanosoma cruzi; 0.645% in assay [5]. In addition, the Percent Effect in [6] was 11.7%; in the assay filed under Homo sapiens, -6.04%; in assay [7], 4.23%; in [8] it was 11.5%; in assay [9] it was -9.36%.
